MITF primary: inhibitors of human MITF | O75030 | AlphaScreen MITF homodimerization, bead proximity signal | inhibition, % at 2.6 µM | hit rate 0.91% among 650,000 | AID 1259374; in the data active means inhibition above about 50%;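 further: 0% = vehicle wells with protein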
GPR151 ag: activators of human GPR151 | Q8TDV0 | PathHunter beta-arrestin GPR151 cells, luminescence | activation, % at 11.2 µM | hit rate 1% among 650,000; in the data active means activation above about 4.9%;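 further: 0% = median of compound wells and 100% = cells with positive control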
Target sequence (Q8TDV0 whole entry, looked up): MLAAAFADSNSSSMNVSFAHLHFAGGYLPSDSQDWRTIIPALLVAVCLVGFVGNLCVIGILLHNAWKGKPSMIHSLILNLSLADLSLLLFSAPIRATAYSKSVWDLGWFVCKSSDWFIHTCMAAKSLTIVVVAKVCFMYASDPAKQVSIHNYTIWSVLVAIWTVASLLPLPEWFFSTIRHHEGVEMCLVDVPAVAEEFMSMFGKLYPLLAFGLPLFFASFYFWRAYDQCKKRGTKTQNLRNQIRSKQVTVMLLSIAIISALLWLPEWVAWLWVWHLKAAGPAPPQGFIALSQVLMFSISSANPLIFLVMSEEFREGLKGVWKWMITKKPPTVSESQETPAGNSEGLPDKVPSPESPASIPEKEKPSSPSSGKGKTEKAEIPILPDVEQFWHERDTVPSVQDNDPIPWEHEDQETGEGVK
FBW7 activator: activators of human E3 ligase FBW7. AlphaScreen FBW7–phospho-cyclin E peptide binding, activator screen. hit rate 0.13% among 650,000. Q969H0. normalized activity (activation), % at 26.1 µM. AID 1259310; in the data active means normalized activity above about 1.9%;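 further: purified mutant Fbw7 with reduced substrate affinity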
TEAD-YAP inh: TEAD-YAP interaction inhibition. HEK-TIYL cells, TEAD-Gal4/YAP UAS-luciferase luminescence. inhibition, % at 9.12 µM. AID 1259422. hit rate 1.4% among 640,000; in the data active means inhibition above about 32%;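 further: 0% = median of test compound wells and 100% = reference inhibitor wells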
Active calls of the source: *. Only some compounds are listed: those with a hit (about 3.5% of all), similar ones and a draw of the others.

SMILES | MITF primary | GPR151 ag | FBW7 activator | TEAD-YAP inh
O=C(Nc1ccc(C23CC4CC(CC(C4)C2)C3)cc1)c1cccc(Cl)c1 | 8 | 0 | 0 | 60*
O=C(CN1CC(c2ccccc2)CC1=O)N1CCN(c2ccc([N+](=O)[O-])cc2)CC1 (stereo not drawn) | 0 | 0 | 0 | 27
CCCNc1nc(Nc2ccncc2)nc2c1ncn2-c1ccsc1 | -4 | 0 | 0 | 56*
Cc1ccc(-c2cnc(SCC(=O)N3CCCC3)n2C)cc1 | -17 | -1 | 0 | 58*
CCOc1cc(CN2CCN(S(=O)(=O)Cc3ccccc3)CC2)ccc1OC | -8 | 1 | 0 | 13
COc1cc(NC(=O)c2ccc3c(=O)n(Cc4ccccc4)c(=S)[nH]c3c2)cc(OC)c1OC | -1 | -1 | 0 | 2
CCCC(=O)N1CCC(O)(c2cccc(F)c2)CC1 | 19 | -1 | 0 | 5
Cc1ccc(C(=O)N/C(=C\c2ccc(F)cc2)C(=O)NCCCn2ccnc2)cc1 | -1 | -1 | 0 | -1
NC(=O)c1ccc(-c2nc(NC3CC3)c3ncn(-c4ccccc4)c3n2)cc1 | 23 | -3 | 0 | 36*
CC(C)S(=O)(=O)/C(Cl)=C(\Cl)C(=O)Nc1ccccc1Cl | 24 | -3 | 0 | 95*
CCc1ccc(NS(=O)(=O)c2ccc3[nH]cc(C(=O)N4CCCCC4)c(=O)c3c2)cc1 | -5 | 0 | 0 | -1
CCc1nnc(N/N=C/c2cc3c(cc2Br)OCO3)n1N | 1 | -1 | -2 | 11
Cc1ccc(NC(=O)CC2SC(N)=NC2=O)cc1 (stereo not drawn) | 6 | 1 | 0 | -7
COc1cc(OC)cc(C(=O)Nc2nc(-c3ccccn3)cs2)c1 | 18 | 0 | 0 | 49*
COc1ccc(Cl)cc1-n1c(SCc2cc(=O)n3ccccc3n2)nc2[nH]ncc2c1=O | 5 | -1 | 0 | 60*
CCN(CC)CCCNCC(=O)N1c2ccccc2Sc2ccccc21 | 8 | -2 | 0 | 40*
COc1ccccc1N1CCN(C(=O)c2c(-c3ccccc3)noc2C)CC1 | -4 | 2 | 0 | 44*
Oc1ccccc1C(Nc1ncccn1)c1ccc2cccnc2c1O (stereo not drawn) | 28 | 4 | -1 | 34*
COc1cccc(CNC(=O)c2cnc3ccc(-c4cn[nH]c4)cn23)c1 | 0 | 0 | 0 | 88*
CC(Oc1ccc2c(c1)OCO2)C(=O)NNC(=O)Nc1cccc(Cl)c1Cl (stereo not drawn) | -18 | 0 | 0 | 5
CCN(CC)c1ccc(/C=N\Nc2cc(=O)n(C)c(=O)n2C)cc1 | 4 | 0 | 0 | 55*
Cc1ccc(C)n1-c1cc(Cl)ccc1C(=O)O | 81* | 2 | -1 | 0
C=CCc1cccc2cc(C(=O)Nc3cccc(O)c3)c(=O)oc12 | 19 | -1 | 0 | 58*
Cc1cccc(CN[C@H]2C[C@H]3C(=O)N[C@@H](Cc4c[nH]c5ccccc45)C(=O)N3C2)c1 | 8 | 0 | 0 | -8
O=S(=O)(Nc1ccc2c(c1)OCO2)c1cccc(S(=O)(=O)N2CCCC2)c1 | 2 | 0 | 0 | 2
SMILES | MITF primary | GPR151 ag | FBW7 activator | TEAD-YAP inh
NS(=O)(=O)c1ccc(Nc2nccc(-c3ccccc3)n2)cc1 | -5 | -1 | 0 | -16
O=C(c1cnc(N2CCN(c3ccccn3)CC2)c2ccccc12)N1CCN(Cc2ccc3c(c2)OCO3)CC1 | 0 | 2 | 0 | 57*
CCCC1N=C(c2cccc(OC)c2)CC(c2cc(Br)ccc2O)N1 (stereo not drawn) | 1 | 2 | 0 | 39*
Cc1ccc(NC(=O)N2CCCC2C(=O)Nc2ccccc2C)cc1 (stereo not drawn) | 0 | 0 | 6.3* | 0
CCOC(=O)C1=C(C)N=c2s/c(=C/c3ccc(N4CCOCC4)o3)c(=O)n2C1c1cc(OC)ccc1OC (stereo not drawn) | -3 | 0 | 0 | 3
CC(=O)N1CCC(Oc2ccc(C(=O)NCCc3ccccc3)cc2)CC1 | -16 | 3 | 0 | -15
COc1cccc2cc(-c3nc4ccccc4s3)c(=O)oc12 | 5 | -2 | 0 | 72*
Cc1ncoc1C(=O)N1CCC(Oc2ccc(C(=O)NCCc3ccccc3)cc2)CC1 | -2 | 0 | 0 | 50*
Cc1cc2c(cc1C)C(c1cccc(Cl)c1)CC(=O)N2 (stereo not drawn) | -11 | 0 | 0 | 37*
Fc1ccccc1-c1cnn2c(NCc3ccccn3)ccnc12 | -1 | 0 | 2.2* | -21
O=C1NC(=S)NC(=O)C1=Cc1cn(-c2ccccc2)nc1-c1ccc2c(c1)OCCO2 | 5 | 0 | 0 | -67
Nc1nonc1N=NN(Cc1ccc(Cl)cc1Cl)c1nonc1N | 73* | 2 | 0 | 10
COCCCNC(=O)Nc1nnc(N(C)Cc2ccccc2)s1 | -2 | 1 | 0 | 1
O=C(Nc1cc(C(=O)Nc2ccc(S(=O)(=O)O)cc2S(=O)(=O)O)cc(C(=O)Nc2ccc(S(=O)(=O)O)cc2S(=O)(=O)O)c1)Nc1cc(C(=O)Nc2ccc(S(=O)(=O)O)cc2S(=O)(=O)O)cc(C(=O)Nc2ccc(S(=O)(=O)O)cc2S(=O)(=O)O)c1 | 24 | -2 | 0 | -9
Cc1sc2ccccc2[n+]1CCO | -1 | 1 | 0 | -17
Cc1ccc(C)c(OCCCN2CCOCC2)c1 | 10 | 1 | 0 | 2
Cc1cc(Nc2ccccc2F)nc2cccc(O)c12 | 2 | 2 | 0 | 43*
